The structures appear in SMILES notation. Values without a mark were called inactive. How the calls were made is not given here.

The term inhibition denotes the change of the read-out against control, counted positive when it falls.

Chain of Pantothenate synthetase (Mycobacterium tuberculosis (strain ATCC 25618 / H37Rv)) (P9WIL5 whole entry, looked up): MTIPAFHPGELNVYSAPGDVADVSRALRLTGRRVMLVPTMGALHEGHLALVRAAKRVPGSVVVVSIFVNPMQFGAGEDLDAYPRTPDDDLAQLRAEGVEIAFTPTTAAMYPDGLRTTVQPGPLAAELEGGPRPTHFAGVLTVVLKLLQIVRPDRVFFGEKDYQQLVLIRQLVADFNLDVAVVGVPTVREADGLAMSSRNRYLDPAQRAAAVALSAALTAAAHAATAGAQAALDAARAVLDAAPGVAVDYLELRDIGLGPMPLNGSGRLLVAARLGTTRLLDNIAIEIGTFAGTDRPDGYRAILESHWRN

The experiment concerns the target Pantothenate synthetase (Mycobacterium tuberculosis (strain ATCC 25618 / H37Rv)) (UniProt P9WIL5). The experiment can be described thus: Coupled enzyme confirmation of inhibitors against recombinant Mtb PanC (AID 375).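 Further: 0% = full reaction with vehicle and 100% = no enzyme background.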 The conditions noted are these: coupled enzyme assay; at 10 µM, stronger effect = higher value.
For `c1ccc(-c2csc(N3CCCCCC3)n2)cc1`, the inhibition was 4%.

Regarding `N[C@@H](Cc1ccccc1)c1nnc2sc(SCc3ccccc3)nn12`, the inhibition is 1%.

`Cc1ccc(CCNC(=O)C2CCN(S(=O)(=O)c3c(C)nn(C)c3C)CC2)cc1`: the inhibition is 0%.

Take `CN1CCN(CC(=O)N2c3ccccc3C(=O)Nc3cccnc32)CC1`: the inhibition was 4%.

In the case of `CCOc1ccccc1C(=O)Nc1cc(=O)n(C)c(=O)n1C`, the inhibition was 10%.

In the case of `CC(NCc1ccco1)C(=O)N1CCc2ccccc2C1` (stereo not given), the inhibition was 5%.

Consider `CCOC(=O)c1nc2sc3c(c2c(=O)[nH]1)CCCC3`, for which the inhibition was 0%.

For `COCCNC(=O)CN(C)S(=O)(=O)c1ccc2c(c1)OCCO2`, the inhibition was 7%.

For `S=c1[nH]nc(-c2ccco2)n1-c1cccc2ccccc12`, the inhibition was 0%.

For `Cc1ccc(-c2nnc(SCC(=O)N3c4ccccc4NC(=O)C3(C)C)n2N)cc1`, the inhibition was 1%.

Take `O=C(COc1ccccc1)Nc1ccccc1N1CCN(c2ccccc2)CC1`: the inhibition was 2%.

Regarding `COC(=O)c1cc(Br)c(=O)n(-c2nccs2)c1`, the inhibition is 0%.

For the molecule `CN(C)C(=O)c1ccc(COc2ccccc2Br)o1`, the inhibition is 0%.

On to `COc1ccc(C(=O)NCc2ccccc2OC)cc1`, for which the inhibition is 0%.

Turning to `O=C(NC1CCCCC1)n1c(=O)oc2ccc(Cl)cc21`, the inhibition is 5%.

Consider `O=C(Cn1nnc(-c2ccc(S(=O)(=O)N3CCCC3)cc2)n1)NCC1CCCO1` (stereo not given), for which the inhibition was 0%.

In the case of `Cc1ccc(C(=O)NC(Cc2c[nH]c3ccccc23)C(=O)O)o1` (stereo not given), the inhibition was 0%.

In the case of `Cc1cccc(-n2nnc(C(=O)NCc3ccccc3)c2N)c1`, the inhibition was 0%.

In the case of `Cc1ccc2nsnc2c1S(=O)(=O)N(Cc1cc2cccc(C)c2[nH]c1=O)CC1CCCO1` (stereo not given), the inhibition was 0%.

For `CN1CCN(CC(=O)Nc2ccc(Cl)cc2Cl)CC1`, the inhibition is 3%.

`O=C(COc1ccc(S(=O)(=O)N2CCCC2)cc1Cl)NC1CC1`: the inhibition was 8%.

Consider `O=C(CN(Cc1cccs1)C(=O)CNS(=O)(=O)c1ccccc1)NCc1ccco1`, for which the inhibition was 3%.

For the molecule `Cc1cc(C)nc(NS(=O)(=O)c2ccc(NC(=O)Cn3c(=O)oc4ccccc43)cc2)n1`, the inhibition was 1%.

Regarding `COc1ccccc1NC(=O)CSc1nnc(-c2ccncc2)o1`, the inhibition was 0%.

For `Cc1nn(-c2ccccc2)c(C)c1/C=N/O`, the inhibition was 0%.

On to `NC(=O)CN1C(=O)C(O)(CC(=O)c2ccccc2O)c2ccccc21` (stereo not given), for which the inhibition is 0%.

For the molecule `Cc1ccc(NC(=O)C2CCCN(S(=O)(=O)c3cnc[nH]3)C2)cc1F` (stereo not given), the inhibition was 0%.

For the molecule `CCN(CC)CCCNC1CCS(=O)(=O)C1` (stereo not given), the inhibition is 1%.

With `O=S(=O)(Nn1cnnc1)c1ccccc1Cl`, the inhibition was 0%.

`Cc1ccc(-c2noc(C3CCCN(C(=O)c4ccccc4)C3)n2)o1` (stereo not given): the inhibition was 0%.

Take `COc1cc(NC(=O)C2CC(c3cccc(OC)c3OC)=NO2)cc(OC)c1OC` (stereo not given): the inhibition is 0%.

Take `Cc1nc2ccccc2c(=O)n1/N=C/c1ccncc1`: the inhibition is 3%.

In the case of `CCOC(=O)C1=C(C)N(C)C(C)=C(C(=O)OCC)C1c1cccnc1`, the inhibition was 2%.

Regarding `COc1ccc(CNCC(=O)Nc2cc(C)nn2-c2nc(C)cc(C)n2)cc1OC`, the inhibition was 0%.

For `COc1cccc(NC(=O)N2CCC(N3CCCCC3)CC2)c1`, the inhibition was 0%.

As to `COc1ccccc1C(=O)N1CCCC(c2nc(-c3cc(OC)c(OC)c(OC)c3)no2)C1` (stereo not given), the inhibition was 0%.

As for `O=C(CSc1nc2ccsc2c(=O)n1NC(=O)c1ccccc1)Nc1nccs1`, the inhibition is 0%.

As to `CCCn1c(NCc2cc(C)ccc2O)nc2ccccc21`, the inhibition is 0%.

As to `CCN(CC)C(=O)COc1ccc2oc(C)c(C(=O)OC(C)C)c2c1`, the inhibition is 4%.

`Cn1c(=O)c2c3c(sc2n2c(SCc4ccccc4)nnc12)CCCC3`: the inhibition is 0%.

Values taken from PubChem BioAssay.
